Experimental data published in PubChem BioAssay (NCI).
The panel holds about 83,000 compounds, 20% with a hit somewhere; the sample as a whole holds those more often.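 In brief: 96-well plates, 48 h treatment, single concentration, percent growth endpoint.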 Values without a mark were called inactive. Calls of active or inactive are those of the source. Rule for the calls: active = growth percent below 10; inactive = the rest.

Columns and labels:
Experiment in all cases: NCI-60 one-dose screen, 48 h (100 = growth as untreated, 0 = no growth, -100 = all killed)
Conditions in all cases: 10 µM unless noted
DU-145 prostate = test system: DU-145 prostate
K-562 leukemia = test system: K-562 leukemia
MALME-3M melanoma = test system: MALME-3M melanoma
MDA-MB-231 breast = test system: MDA-MB-231 breast
SF-268 CNS = test system: SF-268 CNS
SF-295 CNS = test system: SF-295 CNS
SF-539 CNS = test system: SF-539 CNS
M14 melanoma = test system: M14 melanoma
HT29 colon = test system: HT29 colon
SNB-75 CNS = test system: SNB-75 CNS
SNB-19 CNS = test system: SNB-19 CNS
U251 CNS = test system: U251 CNS
PC-3 prostate = test system: PC-3 prostate
SK-MEL-5 melanoma = test system: SK-MEL-5 melanoma
UACC-62 melanoma = test system: UACC-62 melanoma
LOX IMVI melanoma = test system: LOX IMVI melanoma
SK-MEL-28 melanoma = test system: SK-MEL-28 melanoma
UACC-257 melanoma = test system: UACC-257 melanoma
HCT-15 colon = test system: HCT-15 colon
RXF 393 renal = test system: RXF 393 renal

SMILES | growth (DU-145 prostate) | growth (K-562 leukemia) | growth (MALME-3M melanoma) | growth (MDA-MB-231 breast) | growth (SF-268 CNS) | growth (SF-295 CNS) | growth (SF-539 CNS) | growth (M14 melanoma) | growth (HT29 colon) | growth (SNB-75 CNS) | growth (SNB-19 CNS) | growth (U251 CNS) | growth (PC-3 prostate) | growth (SK-MEL-5 melanoma) | growth (UACC-62 melanoma) | growth (LOX IMVI melanoma) | growth (SK-MEL-28 melanoma) | growth (UACC-257 melanoma) | growth (HCT-15 colon) | growth (RXF 393 renal)
COC(=O)[C@@H](C)C[C@H](Cc1ccc(F)cc1)NC(=O)c1csc([C@@H](C[C@H](C(C)C)N(C)C(=O)[C@@H](NC(=O)[C@H]2CCCCN2C)C2CC2)OC(C)=O)n1 | 13.1% | 9.43% (active) | 55.2% | 13.3% | 30.9% | 2.38% (active) | -4.81% (active) | 1.41% (active) | 0.34% (active) | 54.3% | 36.5% | 5.77% (active) | 28.7% | -20.7% (active) | 43.3% | 23.9% | 59% | – | – | –
CCCCCCCC(=O)OCC(=O)[C@]1(O)Cc2c(O)c3c(c(O)c2[C@@H](OC2CC(N)C(O)C(C)O2)C1)C(=O)c1c(OC)cccc1C3=O (stereo not given in full) | -100% (active) | -86.7% (active) | -70.7% (active) | -72.4% (active) | -82.1% (active) | -68.1% (active) | -79.9% (active) | -69.8% (active) | -63.5% (active) | -79.5% (active) | – | -46.5% (active) | -100% (active) | -91.2% (active) | -75.4% (active) | -4.4% (active) | -84% (active) | -98.2% (active) | -61.5% (active) | –
O=C1OCC2=C1C(c1ccccc1)c1cc3c(cc1N2)OCO3 (stereo not given) | -36.2% (active) | 14.5% | 58% | -1.65% (active) | 10.4% | 6.68% (active) | 4.21% (active) | 10% | 4.87% (active) | 45.9% | 36.2% | 9.54% (active) | 25.9% | -39.6% (active) | 31% | 26.2% | 64.2% | 35.2% | 10.9% | –
COC(=O)C1OC(Oc2ccc(N(CCCl)CCCl)cc2)C(OC(C)=O)C(OC(C)=O)C1OC(C)=O (stereo not given) | 104% | 94.6% | 96.1% | 88.5% | 79.1% | 53.1% | 70.9% | 102% | 80.7% | 59.2% | 92.6% | – | 78% | 92.1% | 79.6% | 77.2% | 83.5% | 79.6% | 83.3% | –
CC(=O)[O][Hg][c]1c(N)c(C)cc(C)c1F | 36.3% | 5.95% (active) | -72.4% (active) | 7.24% (active) | -15.5% (active) | 73% | 28.3% | 5.84% (active) | 10% (active) | 32% | 112% | – | 51.9% | 41% | 27.8% | -70.1% (active) | -39.1% (active) | 31% | -14.2% (active) | –
ClCCN(CCCl)c1ccc(-n2cnc3c(Cl)ncnc32)cc1 | 21.9% | -2.07% (active) | – | 62.9% | -11.9% (active) | 87% | 115% | 33.3% | 12.7% | 26.1% | 79.2% | 32.8% | 64.1% | 86.3% | 31.5% | – | -10.5% (active) | 49.7% | -26.7% (active) | -57.2% (active)
CCCCN1CCCC[C@@H]1C(=O)N[C@H](C(=O)N(C)[C@H](CCc1nc(C(=O)N[C@@H](Cc2ccccc2)C[C@H](C)C(=O)OC)cs1)C(C)C)[C@@H](C)CC | 79.2% | 34% | 48.5% | 59.6% | 64.4% | 26.3% | 84% | 48.6% | 35.2% | 70.3% | 62.5% | 58.3% | 40.8% | 34.8% | 47% | 78.2% | 81.1% | – | 41.4% | –
COC(=O)[C@@H](C)C[C@H](Cc1cn(C)c2ccccc12)NC(=O)c1csc([C@@H](C[C@H](C(C)C)N(C)C(=O)[C@@H](NC(=O)[C@H]2CCCCN2C)C(C)C)OC(C)=O)n1 | 12.4% | 6.65% (active) | 50.4% | 5.09% (active) | 16.6% | -0.0499% (active) | -8.57% (active) | -10.2% (active) | 3.4% (active) | 59% | 35.6% | 15.4% | 24.3% | -38.4% (active) | 47.8% | 19.1% | 60.6% | – | 9.96% (active) | –
Cc1ccc(Nc2nc3c(s2)C2=CC[C@@H]4[C@H](CC[C@]5(C)C(=O)CC[C@@H]45)[C@@]2(C)CC3)cc1 | 46.5% | 19.8% | 70% | 52.8% | 56.3% | 5.48% (active) | 3.73% (active) | 62.2% | 15% | 28.7% | 55.4% | 33.4% | 33% | 56.6% | 68.3% | 21.3% | 37.6% | 80.3% | 17% | –
Cc1ccc(C(=O)NCCCOc2ccc(N)cc2Cl)cc1S(=O)(=O)F | 107% | 91.9% | 87.6% | 106% | 102% | 86.3% | 103% | 97.8% | 101% | 75.1% | 95.1% | – | 105% | 97.2% | 100% | 85.5% | 104% | 87.1% | 89.4% | –
CC(C)=CCC/C(C)=C/C=N\N=C(/N)N[N+](=O)[O-] | 102% | 95.9% | 93.5% | – | 93% | 101% | 89.2% | 102% | 97.6% | 89.8% | 99.2% | 93.5% | 97.6% | 98.8% | 95.6% | 94.8% | – | 107% | 97.6% | 122%
COC(=O)C1CCC(NC(=O)c2csc([C@@H](C[C@H](C(C)C)N(C)C(=O)[C@@H](NC(=O)[C@H]3CCCCN3C)C(C)C)OC(C)=O)n2)CC1 (stereo not given in full) | 9.8% (active) | 10% | 57.8% | 12.1% | 22.6% | 2.5% (active) | -10.1% (active) | 1.47% (active) | -0.603% (active) | 61.6% | 38.4% | 2.97% (active) | 28.9% | -27.7% (active) | 48.1% | 21.5% | 60% | – | 11.5% | –
COC(=O)CC12CC(NC(=O)c3csc([C@@H](C[C@H](C(C)C)N(C)C(=O)[C@@H](NC(=O)[C@H]4CCCCN4C)C(C)C)OC(C)=O)n3)(C1)C2 | 14% | 9.94% (active) | 51% | 6.67% (active) | 26.1% | -7.27% (active) | -12.8% (active) | 7% (active) | 5.49% (active) | 59% | 37.8% | 17.3% | 30.2% | -30.2% (active) | 49.7% | 23.3% | 59.4% | – | 11.8% | –
O[C@H](CN1CC1)[C@@H](O)CN1CC1 | 39.5% | 65.9% | – | 109% | 45.5% | 19.6% | 24.6% | 48.9% | 72.5% | 70.6% | 74.5% | 60.3% | 75.8% | 75.3% | 72.4% | 44.6% | 106% | 86.3% | 79.9% | 77.2%
Cc1cc(N(CCCl)CCCl)ccc1/C=N\NC(=O)c1ccncc1 | 82.4% | 85.2% | – | 96.4% | 70.7% | 56.2% | 60.3% | 90.4% | 98.3% | 87.1% | 106% | 90.5% | 88.9% | 76.1% | 53.1% | – | 99.7% | 79.8% | 88.9% | 91.7%
CC[C@H](C)[C@H](NC(=O)[C@H]1CCCCN1C)C(=O)N(C)[C@H](CCc1nc(C(=O)N[C@@H](Cc2ccccc2)C[C@H](C)C(=O)OC)cs1)C(C)C | 6.52% (active) | 9.7% (active) | 65.4% | 11.8% | 19.6% | 7.05% (active) | 0.775% (active) | -15.3% (active) | -3.3% (active) | 56.3% | 35.2% | 10.2% | 24.3% | -22.1% (active) | 41.5% | 24% | 65.6% | – | 12.3% | –
